The target of test [1] is Cytochrome P450 3A4 (Homo sapiens) (UniProt P08684). The test can be described thus: qHTS Assay for Inhibitors and Substrates of Cytochrome P450 3A4 (AID 884). Further: on the % scale 0 is the no-effect control and ±100 the full control effect; nearly all actives have a fitted effect of over 50% in size. In outline:
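Luminescent readout of luciferin produced by CYP3A4 (20 nM) dealkylation of Luciferin-PPXE, 25 uM (its KM). NADPH-driven reaction ran 60 min at RT after 10 min compound preincubation; data scaled to 57 uM ketoconazole as 100% inhibition.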
For orientation: In qHTS, concentration-response curves come from the screen itself.

Test [2] in a line: Confirmation and Secondary Assay for Modulators of Hemoglobin Beta Chain Splicing at IVS2 705 locus (AID 930).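 Further: HeLa cells stably expressing the EGFP-705 splicing reporter; GFP fluorescence per well restored by corrected splicing of the IVS2-705 intron in EGFP; % of control where 0% means no effect.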 In short, it runs like this: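 First, HeLa EGFP-705 cells are seeded at 500/well in Optimem with 2% FCS and left overnight. Next, compound or DMSO is added for 2 days. Finally wells are laser-scanned and total peak GFP intensity scored.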
Test [3] can be described thus: qHTS Assay for Lipid Storage Modulators (AID 1519; calls by dose curve; on activity change, negative = inhibition: on the % scale 0 is the no-effect control and ±100 the full control effect). The following applies: Drosophila S3 cells, BODIPY lipid droplet/cell ratio, laser cytometry, cells loaded with oleic acid; for activity change, negative = inhibition: at 57.5 µM (top of the series). In short, it runs like this:
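Cells seeded at 5,000 per well were treated with compounds over a concentration series and loaded with oleic acid (400 uM, as added). Lipid droplet fluorescence (488 nm excitation, 500-530 nm channel) was read by laser-scanning cytometry and normalized to 20 uM Triacsin C.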

Test [4] has as its target Ubiquitin carboxyl-terminal hydrolase 1 (Homo sapiens) (UniProt O94782). The test is described as follows: Inhibitors of USP1/UAF1: Pilot qHTS (AID 504865). Further: nearly all actives have a fitted effect of over 35% in size. Further: potency means the concentration at half of the fitted maximal effect.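 On activity change, negative = inhibition: rhodamine fluorescence freed from ubiquitin-rhodamine substrate followed over time; top concentration of the series differs between compounds; on the % scale 0 is the no-effect control and ±100 the full control effect.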 In outline:
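1nM USP1/UAF1 + cpd, 15 min RT; start w/ Ub-Rho 150nM final; kinetic FL 480/540 nm, 6 reads q60 s. Buffer 50mM HEPES pH 7.8, 0.5mM EDTA, 1mM TCEP, 0.01% Tween-20, 0.1 mg/ml BSA.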

A short description of test [5]: Confirmation and Secondary Assay for Modulators of Hemoglobin Beta Chain Splicing at IVS2 654 locus (AID 910).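 Further: HeLa cells stably carrying EGFP split by mutant beta-globin IVS2-654 intron; % of control where 0% means no effect.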 In short, it runs like this: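 HeLa cells stably expressing EGFP interrupted by β-globin IVS2-654 intron, seeded overnight in Opti-MEM/2% FCS, then treated 2 days at 37 °C. Restored splicing read as total peak GFP intensity per well by laser scanning cytometry (488 nm excitation, 500–520 nm emission); 500 nM antisense PNA as control.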

For test [6], the target named is Cytochrome P450 3A4 (Homo sapiens) (UniProt P08684). The test is described as follows: qHTS Assay for Activators of Cytochrome P450 3A4 (AID 885). Further: nearly all actives have a fitted effect of over 65% in size. In short, it runs like this:
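Activators are scored by enhanced luminescence from CYP3A4 conversion of luciferin-PPXE (25uM, equal to KM) to luciferin, after 60 min at RT with an NADPH-regenerating system.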

The mark [7] stands for this setting: measured here: cell count channel max response.
Setting [8] is: measured here: lipid channel max response.

Results filed as inconclusive are left out. Calls of active or inactive are those of the source. Unless noted, the call rests on the fitted dose curve; in most records, active means well fitted curve in the direction sought with a large enough effect; inconclusive means small, poorly fitted or top-dose-only effect, or another doubt; inactive means no such curve, though single readings can be large; an effect the other way counts as inactive or inconclusive.

Chain of Cytochrome P450 3A4 (Homo sapiens) (P08684 whole entry, looked up): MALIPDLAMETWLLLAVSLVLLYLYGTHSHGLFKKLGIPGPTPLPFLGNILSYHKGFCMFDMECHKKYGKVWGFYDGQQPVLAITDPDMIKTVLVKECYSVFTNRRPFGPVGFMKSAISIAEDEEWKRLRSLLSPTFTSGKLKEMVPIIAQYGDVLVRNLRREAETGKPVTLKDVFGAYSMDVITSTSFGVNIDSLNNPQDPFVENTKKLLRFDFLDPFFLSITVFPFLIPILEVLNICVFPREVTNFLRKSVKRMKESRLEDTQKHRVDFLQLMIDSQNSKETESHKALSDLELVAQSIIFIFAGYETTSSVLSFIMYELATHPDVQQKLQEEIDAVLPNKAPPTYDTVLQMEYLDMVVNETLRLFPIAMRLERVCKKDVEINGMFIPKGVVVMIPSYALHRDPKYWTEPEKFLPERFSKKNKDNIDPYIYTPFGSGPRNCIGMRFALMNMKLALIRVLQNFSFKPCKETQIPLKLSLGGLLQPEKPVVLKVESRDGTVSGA
Chain of Ubiquitin carboxyl-terminal hydrolase 1 (Homo sapiens) (O94782 whole entry, looked up): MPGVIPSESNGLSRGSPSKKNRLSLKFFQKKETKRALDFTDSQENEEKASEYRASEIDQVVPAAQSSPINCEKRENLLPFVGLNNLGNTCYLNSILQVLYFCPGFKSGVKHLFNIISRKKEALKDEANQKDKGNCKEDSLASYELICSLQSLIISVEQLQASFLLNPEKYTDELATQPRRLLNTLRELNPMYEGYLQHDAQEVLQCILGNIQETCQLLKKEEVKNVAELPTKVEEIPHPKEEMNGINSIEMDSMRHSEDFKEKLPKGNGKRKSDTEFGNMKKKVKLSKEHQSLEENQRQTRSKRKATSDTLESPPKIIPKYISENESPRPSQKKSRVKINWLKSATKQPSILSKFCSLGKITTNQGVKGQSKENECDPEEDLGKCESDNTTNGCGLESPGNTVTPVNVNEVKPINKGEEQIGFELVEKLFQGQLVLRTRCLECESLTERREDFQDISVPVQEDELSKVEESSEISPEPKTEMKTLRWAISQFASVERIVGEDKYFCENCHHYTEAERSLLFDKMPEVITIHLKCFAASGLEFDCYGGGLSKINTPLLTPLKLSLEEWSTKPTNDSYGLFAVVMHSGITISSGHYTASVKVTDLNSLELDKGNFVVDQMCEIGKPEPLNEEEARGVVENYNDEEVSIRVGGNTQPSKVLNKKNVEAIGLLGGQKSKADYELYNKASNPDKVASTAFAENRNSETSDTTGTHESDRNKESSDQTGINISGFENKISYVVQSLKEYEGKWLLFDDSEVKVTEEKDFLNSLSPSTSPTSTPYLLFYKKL

Regarding `CCC(N)C(O)c1ccc(O)c(O)c1` (stereo not drawn), the Potency result in test [1], in test [2] and in test [4] was “inactive” each time. In test [3], the activity change, negative = inhibition was 5.92% (inactive). The max response in test [3] (setting [7]) came to 7.01%; in test [3] (setting [8]), 16.7%.

Turning to `COc1cc2c(c(OC)c1OC)-c1ccc(O)c(=O)cc1C(NC(C)=O)CC2` (stereo not drawn), the Potency entry in test [1], in test [5], in test [2] and in test [4] was “inactive” throughout. Besides, in test [3], the activity change, negative = inhibition was 7.7% (inactive). For the same compound, the max response was 16.6% in test [3] (setting [7]) and 36.3% in test [3] (setting [8]).

For `CCC(C)C(=O)OC1C(O)C2C(CN3CC(C)CCC3[C@]2(C)O)C2C[C@]34O[C@@]5(O)C(OC(=O)C(C)(O)C(C)O)CCC3(C)C5C(OC(C)=O)C(OC(C)=O)C4[C@@]21O` (stereo partly drawn), the Potency entry in test [1], in test [5], in test [2] and in test [4] was “inactive” throughout. Besides, in test [3], the activity change, negative = inhibition was 4.38% (inactive). Moreover, the results for the max response in test [3] (setting [7]) and in test [3] (setting [8]) were 24.4% and 35.3%, respectively.

As for `CCC1CN2CCC1CC2C(O)c1ccnc2ccc(OC)cc12` (stereo not drawn), the Potency result in test [1], in test [2] and in test [4] was “inactive” each time. In addition, in test [3], the activity change, negative = inhibition was 6.54% (inactive). Moreover, the max response in test [3] (setting [7]) is 2.56%; in test [3] (setting [8]) it was 12.3%.

Take `CCOC(=O)C1C(C=C(C)C)C1(C)C` (stereo not drawn): the Potency entry in test [1], in test [5], in test [2] and in test [4] was “inactive” each time. Also, the activity change, negative = inhibition in test [3] was 2.84% (inactive). For the same compound, the results for the max response in test [3] (setting [7]) and in test [3] (setting [8]) were -1.43% and 3.02%, respectively.

With `CC(=O)OC1CC(OC(C)=O)[C@]2(C)C(CC(OC(C)=O)[C@]3(C)C2CC[C@@]2(C)C(c4ccoc4)C[C@H]4O[C@]432)C1(C)C` (stereo partly drawn), the Potency entry in test [1], in test [5], in test [2] and in test [4] was “inactive” throughout. Besides, the activity change, negative = inhibition in test [3] is 6.91% (inactive). For the same compound, the max response in test [3] (setting [7]) is 9.38%; in test [3] (setting [8]), 19.4%.

Take `CC1C(=O)OC2C1CC[C@@]1(C)C=CC(=O)[C@@]3(C)O[C@@]213` (stereo partly drawn): the Potency entry in test [6], in test [5], in test [2] and in test [4] was “inactive” throughout. Besides, the activity change, negative = inhibition in test [3] was 3.63% (inactive). The max response in test [3] (setting [7]) is -6.2%; in test [3] (setting [8]), 2.49%.

Take `C[C@@]12CCC3C(CC[C@@H]4CC(O)CC[C@@]34C)C1CCC2O` (stereo partly drawn): the Potency result in test [1], in test [5], in test [2] and in test [4] was “inactive” each time. Also, the activity change, negative = inhibition in test [3] was 5.33% (inactive). Moreover, the max response in test [3] (setting [7]) came out at 18.2%; in test [3] (setting [8]), 26%.

Consider `CC(=O)CC1CCCCN1` (stereo not drawn), for which the Potency result in test [1], in test [5], in test [2] and in test [4] was “inactive” each time. Also, in test [3], the activity change, negative = inhibition is 4.86% (inactive). The results for the max response in test [3] (setting [7]) and in test [3] (setting [8]) were 11.3% and 14.1%, respectively.

For `FC(F)(F)c1cccc(N2CCNCC2)c1`, the Potency entry in test [1], in test [5], in test [2] and in test [4] was “inactive” in each case. Besides, the activity change, negative = inhibition in test [3] is 4.68% (inactive). Further, the max response was -7.45% in test [3] (setting [7]) and -3.82% in test [3] (setting [8]).

On to `CC(=O)OC1C(=O)[C@]2(C)C(O)CC3OC[C@]3(OC(C)=O)C2[C@@H](OC(=O)c2ccccc2)[C@]2(O)CC(O)C(C)=C1C2(C)C` (stereo partly drawn), for which the Potency entry in test [1], in test [5], in test [2] and in test [4] was “inactive” each time. For the same compound, the activity change, negative = inhibition in test [3] is 0.522% (inactive). The max response in test [3] (setting [7]) is 3.27%; in test [3] (setting [8]) it was 6.64%.

For `C[C@@]12CCC(=O)C[C@@H]1CC[C@@H]1[C@@H]2CC[C@]2(C)C(=O)CC[C@@H]12`, the Potency result in test [1], in test [2] and in test [4] was “inactive” each time. Moreover, the activity change, negative = inhibition in test [3] was 6.14% (inactive). Besides, the max response was found to be 2.79% in test [3] (setting [7]) and 10.6% in test [3] (setting [8]).

For the compound `CC1(C)C(O)CC(=O)[C@]2(C)C1CC(=O)[C@]1(C)C2CC[C@@]2(C)C(c3ccoc3)OC(=O)C3O[C@@]321` (stereo partly drawn), the Potency result in test [6], in test [5], in test [2] and in test [4] was “inactive” throughout. For the same compound, the activity change, negative = inhibition in test [3] was -3.35% (inactive). Besides, the max response in test [3] (setting [7]) was determined as 16.1%; in test [3] (setting [8]) it was 14.7%.

In the case of `COC1=CC2C3Cc4ccc(OC)c(O)c4[C@]2(CCN3C)CC1=O` (stereo partly drawn), the Potency entry in test [1], in test [5], in test [2] and in test [4] was “inactive” each time. Further, the activity change, negative = inhibition in test [3] is 4.04% (inactive). Further, the max response was -5.63% in test [3] (setting [7]) and 0.618% in test [3] (setting [8]).

With `CC(=O)O.CC(=O)O.[Cd]`, the Potency entry in test [1], in test [5], in test [2] and in test [4] was “inactive” throughout. The activity change, negative = inhibition in test [3] was 4.11% (inactive). Moreover, the max response in test [3] (setting [7]) was determined as 7.92%; in test [3] (setting [8]), 9.61%.

Consider `Cc1c(O)c(O)cc2c1CC=C1[C@]3(C)CC[C@]4(C)CC[C@@](C)(C(=O)O)CC4[C@]3(C)CC[C@]12C` (stereo partly drawn), for which the Potency entry in test [1], in test [5], in test [2] and in test [4] was “inactive” throughout. In addition, the activity change, negative = inhibition in test [3] is -4.4% (inactive). The max response turned out to be 19.2% in test [3] (setting [7]) and 14.7% in test [3] (setting [8]).

For the compound `COC(=O)COc1cc(Cl)c(Cl)cc1Cl`, the Potency result in test [1], in test [5], in test [2] and in test [4] was “inactive” each time. For the same compound, the activity change, negative = inhibition in test [3] is 2.27% (inactive). Moreover, the max response in test [3] (setting [7]) amounted to 13.1%; in test [3] (setting [8]), 15.5%.

As to `O=C1CCCC2C3CC(CN12)C1CCCCN1C3` (stereo not drawn), the Potency entry in test [1], in test [5], in test [2] and in test [4] was “inactive” each time. Moreover, in test [3], the activity change, negative = inhibition is 6.45% (inactive). The max response in test [3] (setting [7]) worked out at 7.08%; in test [3] (setting [8]), 15%.

Take `N#CC(O[C@@H]1OC(COC2OC(CO)C(O)C(O)[C@@H]2O)C(O)C(O)C1O)c1ccccc1` (stereo partly drawn): the Potency entry in test [1], in test [5], in test [2] and in test [4] was “inactive” throughout. Besides, in test [3], the activity change, negative = inhibition is 2.68% (inactive). The max response is -0.407% in test [3] (setting [7]) and 5.27% in test [3] (setting [8]).

`COc1cc(OC)c2c(c1)OC(c1ccc(OC)c(OC)c1)C(O)C2` (stereo not drawn): the Potency entry in test [1], in test [5], in test [2] and in test [4] was “inactive” throughout. Moreover, the activity change, negative = inhibition in test [3] was 10.8% (inactive). Besides, the max response in test [3] (setting [7]) amounted to 10.1%; in test [3] (setting [8]) it was 29.4%.

Take `CC1C(=O)OC2CCN3CC=C(COC(=O)[C@](C)(O)[C@]1(C)O)C23` (stereo partly drawn): the Potency entry in test [1], in test [5], in test [2] and in test [4] was “inactive” throughout. In addition, the activity change, negative = inhibition in test [3] is 5.81% (inactive). Also, the values for the max response in test [3] (setting [7]) and in test [3] (setting [8]) were -2.74% and 4.32%, respectively.

`COc1c(CC=C(C)C)c2c(c3oc(=O)c(-c4ccc(O)cc4)c(O)c13)C=CC(C)(C)O2`: the Potency result in test [6], in test [5] and in test [2] was “inactive” throughout. The activity change, negative = inhibition in test [3] was 3.02% (inactive). The max response came to 14.5% in test [3] (setting [7]) and 15.5% in test [3] (setting [8]). Moreover, the Potency in test [4] is 79.4 µM (active).

As for `N#C/C(=C\c1ccc(O)cc1)C(=O)O`, the Potency entry in test [6], in test [5], in test [2] and in test [4] was “inactive” each time. Besides, the activity change, negative = inhibition in test [3] is 4.55% (inactive). The max response turned out to be 8.92% in test [3] (setting [7]) and 15.9% in test [3] (setting [8]).

The values are drawn from PubChem BioAssay (NCATS).
